The results in this text go back to PubChem BioAssay (NCATS).

For assay [1], the target named is Alpha-galactosidase A (Homo sapiens) (UniProt P06280). Description: Counterscreen for Glucocerebrosidase Inhibitors: qHTS Assay for Human alpha-Galactosidase at pH 4.5 (AID 992). Also: 0% is about no effect. The essentials:
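Human enzyme (2 nM) with 80 uM 4-methylumbelliferyl alpha-D-galactopyranoside in 50 mM citric acid, 0.005% Tween-20, pH 4.5, 20 min at room temperature. Compounds 0.7 nM–77 uM; fluorescence Ex 365/Em 440 after pH 10 stop; AC50 from Hill fits.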
(In general: The purpose of a counterscreen is to sort out artefacts and off-target activity.)

Assay [2] addresses Alpha-galactosidase (Coffea arabica) (UniProt Q42656). Description: Counterscreen for Glucocerebrosidase Inhibitors: qHTS Assay for Coffee Bean alpha-Galactosidase at pH 5.9 (AID 998).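 Also: plate controls were uninhibited enzyme for no effect and no-enzyme basal signal for full effect.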 The essentials: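 Green coffee bean enzyme (2 nM) with 4-methylumbelliferyl alpha-D-galactopyranoside (80 uM) in 50 mM citric acid, 0.005% Tween-20, pH 5.9, 20 min at room temperature; compounds 0.7 nM–77 uM. Stopped at pH 10, fluorescence Ex365/Em440; Hill-fit AC50.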

Assay [3] in a line: qHTS Assay for Lipid Storage Modulators (AID 1519; calls by dose curve; as to activity change, negative = inhibition: % is scaled to controls: 0 for no effect and ±100 for the full control effect). Conditions: Drosophila S3 cells, BODIPY lipid droplet/cell ratio, laser cytometry, cells loaded with oleic acid; for activity change, negative = inhibition: at 57.5 µM (top of the series). The procedure, abridged:
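Cells seeded at 5,000 per well were treated with compounds over a concentration series and loaded with oleic acid (400 uM, as added). Lipid droplet fluorescence (488 nm excitation, 500-530 nm channel) was read by laser-scanning cytometry and normalized to 20 uM Triacsin C.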
(In general: qHTS replaces the single test concentration by a dilution series.)

Assay [4] can be described thus: Cell Viability - LYMP2-025 (AID 976). Also: potency is read from the fitted curve at half-maximal effect. The essentials: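 In qHTS format, LYMP2-025 lymphoblastoid cells in complete culture medium received compound for 24 hr; ATP-based CellTiter-Glo signal gave viability, with AC50 derived by Hill equation.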
Assay [5] can be described thus: Cell Viability - LYMP2-002 (AID 977).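 Also: compound exposure lasted 24 h at 37 °C.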 Also: potency is read from the fitted curve at half-maximal effect. The essentials: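 Human lymphoblastoid LYMP2-002 cells, 2500 per well, exposed to compounds for 24 h at 37 C in complete medium; viability read as intracellular ATP by CellTiter-Glo luminescence, AC50 from Hill fits.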
A short description of assay [6]: Cell Viability - LYMP2-006 (AID 978). Also: nearly all actives have a fitted effect of over 60% in size. Also: potency is read from the fitted curve at half-maximal effect. The procedure, abridged: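 qHTS, 1536-well; 2500 cells/well, 5 hr 37 C; cpd 24 hr 37 C; CellTiter-Glo 30 min RT; luminescence. Tetraoctylammonium bromide pos. ctrl. AC50 via Hill eqn.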
Assay [7] is described as follows: Cell Viability - LYMP2-007 (AID 979).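 Also: cells exposed to compound for 24 h before reading; nearly all actives have a fitted effect of over 60% in size.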 Also: potency is read from the fitted curve at half-maximal effect. The essentials:
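Acute toxicity is scored as a concentration-dependent fall in intracellular ATP in human lymphoblastoid cells treated 24 hr at 37 C, measured by luciferase luminescence; Hill-equation modelling yields AC50.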

A short description of assay [8]: Cell Viability - LYMP2-008 (AID 980). Also: nearly all actives have a fitted effect of over 60% in size. Also: potency is read from the fitted curve at half-maximal effect. The essentials:
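Acute cytotoxicity is scored as concentration-dependent loss of cellular ATP in a human lymphoblastoid line after 24 hr treatment at 37 C. ATP is quantified by luciferase luminescence.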

Assay [9] can be described thus: Cell Viability - LYMP2-010 (AID 981). Also: nearly all actives have a fitted effect of over 55% in size. Also: potency is read from the fitted curve at half-maximal effect. The essentials: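 Acute toxicity is scored as a concentration-dependent loss of cellular ATP in human lymphoblastoid cells after 24 hr compound exposure in complete medium. Tetraoctylammonium bromide is the positive control.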
Assay [10] in a line: Cell Viability - LYMP2-012 (AID 982).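 Also: cellular ATP by luciferase luminescence where a drop means cytotoxicity; cells exposed to compound for one day before reading; nearly all actives have a fitted effect of over 55% in size.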 Also: potency is read from the fitted curve at half-maximal effect.
The nature of assay [11]: Cell Viability - LYMP2-014 (AID 983). Also: nearly all actives have a fitted effect of over 50% in size. Also: potency is read from the fitted curve at half-maximal effect. The procedure, abridged:
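Decrease in intracellular ATP after 24 hr treatment at 37 C, measured by luciferase luminescence, indicated cytotoxicity. Concentration-response data were fitted with the standard Hill equation to give AC50.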

A short description of assay [12]: Cell Viability - LYMP2-016 (AID 984). Also: nearly all actives have a fitted effect of over 55% in size. Also: potency is read from the fitted curve at half-maximal effect. The procedure, abridged: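 qHTS, 1536-well: 2500 LYMP2-016 cells/well, 5 hr 37 C, compound added, 24 hr 37 C, CellTiter-Glo 30 min RT, luminescence. Tetraoctylammonium bromide positive control. AC50 via Hill fit.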
Assay [13] is described as follows: Cell Viability - LYMP2-018 (AID 985).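 Also: compound exposure lasted 24 hr at 37 °C; nearly all actives have a fitted effect of over 50% in size.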 Also: potency is read from the fitted curve at half-maximal effect. The procedure, abridged: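 Acute cytotoxicity is scored as a concentration-dependent drop in intracellular ATP after 24 hr exposure of the lymphoblastoid line in complete culture medium, measured by luciferase luminescence. Potency is expressed as AC50 from Hill modelling.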
A short description of assay [14]: Cell Viability - LYMP2-020 (AID 986). Also: nearly all actives have a fitted effect of over 55% in size. Also: potency is read from the fitted curve at half-maximal effect. The procedure, abridged:
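Acute cytotoxicity in a human lymphoblastoid line is scored as a concentration-dependent fall in cellular ATP after 24 hr at 37 C in complete medium. The positive control is tetraoctylammonium bromide, and potency is given as Hill-fit AC50.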

Assay [15] is described as follows: Cell Viability - LYMP2-022 (AID 987). Also: nearly all actives have a fitted effect of over 55% in size. Also: potency is read from the fitted curve at half-maximal effect. The essentials: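 Acute toxicity in a human lymphoblastoid line is scored as decreased intracellular ATP after 24 hr compound treatment at 37 C. ATP is measured by CellTiter-Glo luminescence; curves are fitted with the Hill equation to give AC50.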
Assay [16] is described as follows: Cell Viability - LYMP2-024 (AID 988). Also: nearly all actives have a fitted effect of over 60% in size. Also: potency is read from the fitted curve at half-maximal effect. The procedure, abridged:
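Acute toxicity is measured as concentration-dependent loss of intracellular ATP in a human lymphoblastoid line treated 24 hours at 37 C. Luciferase luminescence quantifies ATP; AC50 values come from standard Hill-equation modelling.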

The nature of assay [17]: Cell Viability - LYMP2-026 (AID 989). Also: nearly all actives have a fitted effect of over 50% in size. Also: potency is read from the fitted curve at half-maximal effect. The essentials: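 Concentration-dependent loss of intracellular ATP in human lymphoblastoid cells after 24 hr at 37 C, quantified by luciferase luminescence. AC50 derived from standard Hill equation.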
Assay [18] in a line: Cell Viability - LYMP1-002 - Assay at 24 hr (AID 993). Also: potency is read from the fitted curve at half-maximal effect. The procedure, abridged: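 qHTS, LYMP1-002 lymphoblastoid, 24 h cpd, 37 C, CellTiter-Glo ATP luminescence; AC50 via Hill eq.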
Assay [19] is described as follows: Cell Viability - LYMP1-002 - Assay at 40 hr (AID 994). Also: nearly all actives have a fitted effect of over 60% in size. Also: potency is read from the fitted curve at half-maximal effect. The procedure, abridged:
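Viability in the human lymphoblastoid line was measured as intracellular ATP via CellTiter-Glo after 40 hr compound exposure. Tetraoctylammonium bromide served as positive control.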

Setting [20] is: measured here: cell count channel max response.
Setting [21] is: measured here: lipid channel max response.

Where “and” joins values, the source holds several entries; their conditions need not be identical. Equal values may be shown once. Records with an inconclusive call do not appear. Calls of active or inactive are those of the source. Unless noted, calls follow the shape of the dose curve; as a rule, active = well fitted curve in the direction sought with a large enough effect; inconclusive = small, poorly fitted or top-dose-only effect, or another doubt; inactive = no such curve, though single readings can be large; an effect the other way counts as inactive or inconclusive.

Chain of Alpha-galactosidase A (Homo sapiens) (P06280 whole entry, looked up): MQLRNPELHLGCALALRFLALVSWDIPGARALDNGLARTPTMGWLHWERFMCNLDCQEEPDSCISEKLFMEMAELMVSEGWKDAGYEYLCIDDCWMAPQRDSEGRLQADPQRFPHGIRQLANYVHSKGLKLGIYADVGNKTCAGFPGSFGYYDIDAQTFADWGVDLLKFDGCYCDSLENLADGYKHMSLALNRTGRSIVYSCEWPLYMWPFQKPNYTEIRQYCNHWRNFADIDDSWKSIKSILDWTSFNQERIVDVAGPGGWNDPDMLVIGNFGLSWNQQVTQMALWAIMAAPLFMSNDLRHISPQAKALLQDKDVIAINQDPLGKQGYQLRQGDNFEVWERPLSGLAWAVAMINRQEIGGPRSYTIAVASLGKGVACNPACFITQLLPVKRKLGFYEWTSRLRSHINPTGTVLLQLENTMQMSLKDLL
Chain of Alpha-galactosidase (Coffea arabica) (Q42656 whole entry, looked up): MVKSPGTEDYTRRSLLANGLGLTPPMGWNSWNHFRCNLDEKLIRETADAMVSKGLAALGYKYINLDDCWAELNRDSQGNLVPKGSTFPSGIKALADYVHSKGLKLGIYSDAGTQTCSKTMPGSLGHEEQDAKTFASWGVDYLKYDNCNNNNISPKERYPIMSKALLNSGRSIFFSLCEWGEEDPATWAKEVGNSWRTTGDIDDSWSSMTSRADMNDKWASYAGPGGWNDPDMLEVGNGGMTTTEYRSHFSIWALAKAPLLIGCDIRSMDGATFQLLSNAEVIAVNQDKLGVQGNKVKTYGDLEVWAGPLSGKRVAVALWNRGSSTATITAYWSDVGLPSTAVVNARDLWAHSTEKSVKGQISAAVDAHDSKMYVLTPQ

As to `O=C(O)CC[N+](=O)[O-]`, the outcome in assay [1] and in assay [2] was inactive. For the same compound, the activity change, negative = inhibition in assay [3] is 1.53% (inactive) and -0.853% (inactive). For the same compound, the max response in [3] (setting [20]) was 11.6% and 14.1%; in [3] (setting [21]), 18.9% and 15.4%.
With `c1ccc2sc(C3(N4CCCCC4)CCCCC3)cc2c1`, the compound was classed as inactive in assay [1] and in [2]. The activity change, negative = inhibition in [3] was -6.45% (inactive) and -1.27% (inactive). Besides, the max response in assay [3] (setting [20]) was -3.55% and -30.8%; in assay [3] (setting [21]) it was 4.98% and -30.4%.
On to `NCc1cc(=O)[nH]o1`, for which the call in assay [1] and in [2] was inactive. Moreover, the activity change, negative = inhibition in assay [3] is -0.672% (inactive). For the same compound, the max response in assay [3] (setting [20]) was determined as 5.31%; in [3] (setting [21]) it was 4.46%.
As for `O=C(O)Cc1cnc[nH]1`, the compound was called inactive in [1] and in assay [2]. The activity change, negative = inhibition in [3] was -0.977% (inactive). Besides, the values for the max response in [3] (setting [20]) and in assay [3] (setting [21]) were 21.8% and 19%, respectively.
For `CCCCC(CC)COC(=O)c1ccccc1C(=O)OCC(CC)CCCC` (configuration not stated), the Potency entry in assay [4], in [5], in assay [6], in assay [7], in [8] and in [9] was “inactive” throughout. In addition, the Potency entry in assay [10], in assay [11], in [12], in assay [13], in [14] and in assay [15] was “inactive” each time. Moreover, the Potency result in assay [16], in [17], in assay [18] and in assay [19] was “inactive” throughout.
In the case of `CC[C@@]1(O)C(=O)OCc2c1cc1n(c2=O)Cc2cc3ccccc3nc2-1`, the result in assay [1] and in assay [2] was inactive. Moreover, in assay [3], the activity change, negative = inhibition is -4.36% (inactive). Moreover, the values for the max response in [3] (setting [20]) and in assay [3] (setting [21]) were 13.2% and 8.88%, respectively.
Consider `CNCCc1c[nH]c2ccc(O)cc12`, for which the result in [1] and in assay [2] was inactive. Besides, the activity change, negative = inhibition in assay [3] was 1.79% (inactive) and 0.655% (inactive). Further, the max response was 5.25% and 4.7% in assay [3] (setting [20]); 5.9% and 3.87% in [3] (setting [21]).
With `CN(C)[C@@H]1C(=O)C(C(N)=O)=C(O)[C@@]2(O)C(=O)C3=C(O)c4c(O)cccc4[C@@](C)(O)[C@H]3[C@H](O)[C@@H]12`, the Potency result in assay [4], in assay [5], in [6], in assay [7], in assay [8] and in assay [9] was “inactive” throughout. Moreover, the Potency entry in assay [10], in assay [11], in assay [12], in [13], in assay [14] and in assay [15] was “inactive” throughout. Besides, the Potency entry in [16], in [17], in [18] and in assay [19] was “inactive” in each case.
With `Nc1ccc(Cl)cc1`, the Potency result in [4], in assay [5], in [6], in assay [7], in assay [8] and in assay [9] was “inactive” throughout. The Potency result in [10], in [11], in assay [12], in [13], in assay [14] and in assay [15] was “inactive” throughout. For the same compound, the Potency entry in assay [16], in assay [17], in [18] and in assay [19] was “inactive” each time.
For `CCCN(CCC)[C@@H]1CCc2ccc(O)cc2C1`, the outcome in [1] and in assay [2] was inactive. For the same compound, the activity change, negative = inhibition in assay [3] is -4.72% (inactive) and 0.978% (inactive). Moreover, the max response in [3] (setting [20]) is -36.9% and -10.5%; in assay [3] (setting [21]), -41.2% and -9.44%.
With `CC(=O)[O][Hg][c]1ccccc1`, the Potency in assay [4] is 1.26 µM (active); in assay [5], 1.58 µM (active); in assay [6] it was 1.58 µM (active); in assay [7] it was 1 µM (active); in [8] it was 1.26 µM (active); in assay [9] it was 0.398 µM (active). Moreover, the Potency in assay [10] is 0.501 µM (active); in [11], 1.58 µM (active); in [12] it was 1 µM (active); in assay [13] it was 0.631 µM (active); in [14], 0.794 µM (active); in assay [15], 0.501 µM (active). The Potency in assay [16] was 0.501 µM (active); in assay [17] it was 1.26 µM (active); in assay [18] it was 3.98 µM (active); in [19] it was 3.98 µM (active).
Take `CC(=O)Oc1ccccc1C(=O)O`: in assay [2], the result was inactive.
Regarding `CCN1CCc2nc(N)oc2CC1`, in [2], the outcome was inactive.
On the same count and under the same terms, the same measure for `CCn1cc(C(=O)O)c(=O)c2cc3c(cc21)OCO3`: “inactive”; for `CC(C)c1ccc2c(c1)c(SC(C)(C)C)c(CC(C)(C)C(=O)O)n2Cc1ccc(Cl)cc1`: “inactive”.
As to `CC1=NN=C(c2ccc(N)cc2)c2cc3c(cc2C1)OCO3`, the compound was classed as inactive in assay [1] and in assay [2].
For the compound `CC(=O)NCCc1c[nH]c2ccccc12`, the result in assay [1] and in assay [2] was inactive.
